This is a sample that favours compounds with a hit; in the whole collection about 8.1% have one here.
SW480 rerep: inducers of DNA re-replication in SW480 colon cancer cells; SW480 DNA re-replication, Hoechst DNA content imaging, 48 h; AID 624297; actives 1.8% (n = 340,000); Potency, µM (highest dose often 46.1 µM), for the others: at the highest dose re-replication activation, usual class: activators; note: % of control where 0% means no effect; nearly all actives have a fitted effect of over 55% in size
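First, 250 cells per well were seeded. Next, compound or vehicle (23 nL) was pinned in, plates sat 48 hr at 37 C. Finally Hoechst was added for 40 min before fluorescence scanning.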
KB-3-1 tox: kills parental KB-3-1 adenocarcinoma cells | actives 1.4% (n = 400,000) | KB-3-1 viability, CellTiter-Glo ATP luminescence, 72 h | Potency, µM (top dose mostly 46.1 µM), most hits filed as cytotoxic; note: % is set by controls: 0 for no effect and ±100 for the full control effect; nearly all actives have a fitted effect of over 60% in size
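Cytotoxicity measured as CellTiter-Glo luminescence after 72 h at 37 C. Compound titrations were pinned onto drug-naive KB-3-1 parental adenocarcinoma cells grown in DMEM with 10% FBS, and normalized data fitted to concentration-response curves.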
MCF10A rereplic: inducers of DNA re-replication in MCF 10A breast cells; MCF 10A DNA re-replication, Hoechst nuclear intensity, 48 h; Potency, µM (top dose mostly 46.1 µM), without a hit: at the top dose activity, positive = re-replication, actives largely listed as activators; actives 2.9% (n = 350,000); AID 624296; note: % of control where 0% means no effect; nearly all actives have a fitted effect of over 50% in size
KB-V1 MDR tox: KB-V1 MDR subline cytotoxicity | KB-V1 MDR cells viability, CellTiter-Glo, 72 h | Potency, µM (doses to about 46.1 µM), most hits filed as cytotoxic | actives 3.4% (n = 400,000); note: % is set by controls: 0 for no effect and ±100 for the full control effect; nearly all actives have a fitted effect of over 60% in size
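Cytotoxicity via CellTiter-Glo luminescence after 72 h compound exposure at 37 degrees C. Cells: drug-selected KB-V1 line, DMEM phenol-red free plus 10% FBS. Compounds tested at multiple concentrations; normalized data fitted to concentration-effect curves.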
ELG1 DNA repair: ELG1-dependent DNA repair inhibition | AID 504467 | HEK293T ELG1-luciferase reporter, luminescence, 16 h; DNA damage induced by 5-fluorouridine | Potency, µM (titrated, usually from 46.1 µM), for the others: at the top dose activity change, negative = inhibition, actives largely listed as inhibitors | actives 2.3% (n = 330,000); note: % is set by controls: 0 for no effect and ±100 for the full control effect; nearly all actives have a fitted effect of over 55% in size
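Luminescence from the luciferase reporter, measured 30 min after ONE-Glo reagent at room temperature, was the read-out. Beforehand, 2,000 cells per well were exposed for 16 hr at 37 °C to 5-fluorouridine together with compound or vehicle.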
* marks the source's active call; other numbers are inactive results. Calls come from the whole dose curve; as a rule, active = well fitted curve in the direction sought with a large enough effect; inconclusive = small, poorly fitted or top-dose-only effect, or another doubt; inactive = no such curve, though single readings can be large; an effect the other way counts as inactive or inconclusive. Potency is the fitted concentration of half-maximal effect.

How did CSc1cccc(NC(=O)c2ccc(CN3CCc4ccccc4C3)cc2)c1 do in these assays?
SW480 rerep: inconclusive; KB-3-1 tox: inconclusive; MCF10A rereplic: inconclusive; KB-V1 MDR tox: inconclusive; ELG1 DNA repair: -21%

Results for O=C(Nc1nc(-c2ccc3c(c2)OCCO3)cs1)C1CC(=O)N(c2ccc3c(c2)OCCO3)C1 (centres undefined) ?
KB-3-1 tox: inconclusive; KB-V1 MDR tox: inactive

Results for COCCOC(=O)/C(=C\c1cc(C(C)(C)C)c(O)c(C(C)(C)C)c1)C(C)=O ?
SW480 rerep: inconclusive; KB-3-1 tox: inactive; MCF10A rereplic: 3.3µM*; KB-V1 MDR tox: inactive; ELG1 DNA repair: inconclusive

Results for CCN(C[C@H]1N[C@@](Cc2ccccc2)(C(=O)OC)[C@H]2C(=O)N(Cc3ccccc3)C(=O)[C@@H]12)C(=O)c1ccccc1 ?
SW480 rerep: 10%; KB-3-1 tox: inactive; MCF10A rereplic: -4%; KB-V1 MDR tox: inactive; ELG1 DNA repair: 14%

What do the screens show for `CCC(C)NC(=O)[C@@H]1CCCN1C(=O)C1CCN(S(=O)(=O)c2ccc(C)cc2)CC1` (some centres undefined)?
SW480 rerep: 17%; KB-3-1 tox: inactive; MCF10A rereplic: 8%; KB-V1 MDR tox: inactive; ELG1 DNA repair: inconclusive

Results for Cc1cccc(-c2cc3nc4c(c(NCc5ccco5)n3n2)CCCC4)c1 ?
SW480 rerep: inconclusive; KB-3-1 tox: inactive; MCF10A rereplic: 16µM*; KB-V1 MDR tox: inconclusive; ELG1 DNA repair: inconclusive

Results for O=C(CNC(=O)c1ccc(Br)o1)NCc1ccc(F)cc1 ?
SW480 rerep: 28%; KB-3-1 tox: inactive; MCF10A rereplic: inconclusive; KB-V1 MDR tox: inactive; ELG1 DNA repair: 7%

Results for CCCOc1ccc(C(=O)Nc2ccc(NC(=O)c3cccs3)cc2)cc1 ?
SW480 rerep: -19%; KB-3-1 tox: inactive; MCF10A rereplic: -19%; KB-V1 MDR tox: inactive; ELG1 DNA repair: 1%

Results for COc1ccc(S(=O)(=O)NCc2ccccn2)cc1Br ?
SW480 rerep: -1%; KB-3-1 tox: inactive; MCF10A rereplic: -11%; KB-V1 MDR tox: inactive; ELG1 DNA repair: 5%

How did COc1ccc(NC(=O)C2CC3C=CC2C3)c([N+](=O)[O-])c1 (centres undefined) do in these assays?
SW480 rerep: 1%; KB-3-1 tox: inactive; MCF10A rereplic: 12%; KB-V1 MDR tox: 21µM*

How did CC(C)(C)c1ccc(-c2noc(-c3ccc4c(c3)CCO4)n2)cc1 do in these assays?
SW480 rerep: 4.6µM*; KB-3-1 tox: inactive; MCF10A rereplic: inconclusive; KB-V1 MDR tox: inconclusive; ELG1 DNA repair: inconclusive

What do the screens show for `COc1cccc2[nH]c(C(=O)NCc3ccccc3)cc12`?
SW480 rerep: -7%; KB-3-1 tox: inactive; MCF10A rereplic: -15%; KB-V1 MDR tox: inactive; ELG1 DNA repair: 21µM*

Results for Cc1nc(-c2ccc(C(=O)Nc3ccc(F)cc3)cc2)cs1 ?
SW480 rerep: 2%; KB-3-1 tox: inactive; MCF10A rereplic: 2%; KB-V1 MDR tox: inconclusive; ELG1 DNA repair: inconclusive

Results for Cc1cccc(C(=O)NCC(c2ccco2)S(=O)(=O)c2cccs2)c1 (centres undefined) ?
KB-3-1 tox: inactive; KB-V1 MDR tox: inactive

What do the screens show for `CCCn1c(N)c(C(=O)CSc2nnc(C3CC3)n2Cc2ccccc2)c(=O)[nH]c1=O`?
SW480 rerep: -7%; KB-3-1 tox: inactive; MCF10A rereplic: 0%; KB-V1 MDR tox: inactive; ELG1 DNA repair: -7%

Results for CCCN1C(=O)C(=O)c2cc(C)ccc21 ?
SW480 rerep: 6.5µM*; KB-3-1 tox: 6.5µM*; MCF10A rereplic: 89%; KB-V1 MDR tox: 8.2µM*; ELG1 DNA repair: inconclusive

What do the screens show for `Cc1ccc(SC[C@H](Cc2ccccc2)N2CCN(CC(C)C)CCC2=O)cc1`?
SW480 rerep: 0%; KB-3-1 tox: inactive; MCF10A rereplic: inconclusive; KB-V1 MDR tox: inactive; ELG1 DNA repair: -1%

How did COc1ccc(Cn2c(=N)c(C(=O)NCC3CCCO3)cc3c(=O)n4ccccc4nc32)cc1 (centres undefined) do in these assays?
SW480 rerep: inconclusive; KB-3-1 tox: inactive; MCF10A rereplic: 15µM*; KB-V1 MDR tox: inactive; ELG1 DNA repair: -15%

How did Oc1ccccc1Nc1nc(NCC2CCCO2)c2ccccc2n1 (centres undefined) do in these assays?
SW480 rerep: 0%; KB-3-1 tox: inconclusive; MCF10A rereplic: inconclusive; KB-V1 MDR tox: 16µM*; ELG1 DNA repair: inconclusive

Results for COc1ccc(C(=O)NCC(=O)OCC(=O)c2cc(OC)c(OC)c(OC)c2)cc1OC ?
SW480 rerep: -7%; KB-3-1 tox: inactive; MCF10A rereplic: 6%; KB-V1 MDR tox: inactive; ELG1 DNA repair: inconclusive

How did Cc1ccc(C)c(-n2c3nc(=O)n(C)c(=O)c-3cc3ccccc32)c1 do in these assays?
SW480 rerep: 1%; KB-3-1 tox: inactive; MCF10A rereplic: 15µM*; KB-V1 MDR tox: inactive; ELG1 DNA repair: 0%

Results for Cn1ncc2c(N3CCN(c4ccccc4F)CC3)ncnc21 ?
SW480 rerep: 1%; KB-3-1 tox: inactive; MCF10A rereplic: 2%; KB-V1 MDR tox: inconclusive; ELG1 DNA repair: -20%

How did CC(=O)Nc1cc(C(=O)NCc2ccc(F)cc2)ccc1S(=O)(=O)c1ccc(C)cc1 do in these assays?
KB-3-1 tox: inactive; KB-V1 MDR tox: inconclusive

Results for Nc1ccc(Cl)c(S(=O)(=O)Nc2cccc(Cl)c2)c1 ?
SW480 rerep: -63%; KB-3-1 tox: inactive; MCF10A rereplic: 0.18µM*; KB-V1 MDR tox: inactive; ELG1 DNA repair: 7%

What do the screens show for `O=C1CN(CN2CCCCC2)C(=O)CN1CN1CCCCC1`?
KB-3-1 tox: inactive; KB-V1 MDR tox: inactive

Results for COc1ccc(-c2cn3cc(Br)cnc3n2)cc1 ?
SW480 rerep: inconclusive; KB-3-1 tox: 13µM*; MCF10A rereplic: -2%; KB-V1 MDR tox: 10µM*; ELG1 DNA repair: inconclusive

How did COc1ccc(NC(=O)C2CCN(c3nc(-c4ccc(OC)cc4)no3)CC2)cc1 do in these assays?
SW480 rerep: -9%; KB-3-1 tox: inactive; MCF10A rereplic: 29%; KB-V1 MDR tox: inactive; ELG1 DNA repair: 3%

What do the screens show for `CN(Cc1ccccc1)c1nc2c(c(=O)n(C)c(=O)n2C)n1CCCc1ccccc1`?
SW480 rerep: -2%; KB-3-1 tox: inactive; MCF10A rereplic: 26µM*; KB-V1 MDR tox: inactive; ELG1 DNA repair: inconclusive

What do the screens show for `CC(C)COc1ccc(C(=O)Nc2ccc([N+](=O)[O-])cc2)cc1`?
SW480 rerep: -10%; KB-3-1 tox: inactive; MCF10A rereplic: 4%; KB-V1 MDR tox: inactive; ELG1 DNA repair: 1.5µM*

How did Cc1cccc(N2CCN(C(=O)C3CCCCC3)CC2)c1C do in these assays?
SW480 rerep: 1%; KB-3-1 tox: inactive; MCF10A rereplic: 17%; KB-V1 MDR tox: inconclusive; ELG1 DNA repair: inconclusive

Bioassay records as filed in PubChem.
